# Experimental data taken from PubChem BioAssay AID588473 (Sanford-Burnham Center for Chemical Genomics, 2011).
# About 1,600 (0.46%) of roughly 350,000 compounds were called active. What follows is part of a selection rich in actives, with near analogues and random picks from the rest. A number with no mark means an inactive call.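 Rule for the calls: active = activation of at least 50%, plus an integration ratio under a set limit after plate pattern correction; inactive = the rest.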
# Tested on: CRF-binding protein / CRF receptor 2 complex (human)
# Assay: agonists of CRF-BP/CRF-R2 complex, primary screen, cell-based, HEK293, calcium dye fluorescence, uHTS (AID 588473);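 note: plate controls were neutral control wells without compound for no effect and CRF at EC100 for full effect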
# Details: calcium dye fluorescence (FLIPR), at 13.2 µM, active compounds read high, percent of saturating CRF peptide response
row,Structure (SMILES),activation
1,Cc1cccc2c1-c1sc(C(=O)NCCCN3CCc4ccccc4C3)cc1CO2,3.21%
2,CCC(=O)N1CCc2cc(Br)c(S(=O)(=O)NCCN3CCCCC3CC)cc21 (configuration not stated),-1.55%
3,c1ccc(C(=NNc2nc3ccccc3s2)c2ccccn2)cc1,5.4%
4,CSc1ccccc1NC(=O)C(C)N1C(=O)c2ccccc2S1(=O)=O (configuration not stated),1.1%
5,O=C(NC(Nc1nc2ccc([N+](=O)[O-])cc2s1)(C(F)(F)F)C(F)(F)F)c1ccccc1,69.9% (active)
6,COC(=O)C1=C(C(=O)c2ccc(C)cc2)C(c2ccccc2)n2nnnc2N1 (configuration not stated),-0.02%
7,N#Cc1c(-c2ccc(F)cc2)cc(C2CC2)nc1SCC(=O)c1cccs1,76.4% (active)
8,Cc1cccc(NC(=O)C(C)N2C(=O)C3C4CC(C(Br)C4Br)C3C2=O)c1 (configuration not stated),73.2% (active)
9,O=C(OCc1cn(-c2ccc(Cl)c(Cl)c2)nn1)c1ccccc1Cl,5.3%
10,CC(OC(=O)CN1C(=O)C2CCCCC2C1=O)C(=O)Nc1ncc(Cl)cc1Cl (configuration not stated),0.41%
11,COc1ccc(C2CC(c3cccs3)Nc3nnnn32)cc1 (configuration not stated),-1.43%
12,Cc1noc(C)c1COc1ccc(C(=O)NCCOc2ccccc2)cc1,3.12%
13,Cc1nn(C(C)(C)C)c(OC(=O)CC(C)C)c1S(=O)(=O)c1ccccc1,4.7%
14,Cc1onc(-c2ccccc2)c1C(=O)NNC(=S)NC(=O)c1ccc(F)cc1,181% (active)
15,Cc1nn(C)cc1/C=C1\CCC/C(=C\c2cn(C)nc2C)C1=O,0.2%
16,Cn1c2c(c(=O)n(C)c1=O)CN(Cc1ccco1)CN2,2.8%
17,Cc1ccc(CN(C)C[C@@H]2OCc3cnnn3CCCC(=O)N([C@@H](C)CO)C[C@H]2C)cc1,0.05%
18,C#CCN(N(C)c1ncc(C(F)(F)F)cc1Cl)S(=O)(=O)c1ccc2ccccc2c1,64.8% (active)
19,O=S(=O)(Nc1ccccc1N1CCOCC1)c1ccc(Cl)s1,0.68%
20,CCN(CC)S(=O)(=O)c1ccc(Cl)c(C(=O)NC(C)C(c2cccs2)N2CCCC2)c1 (configuration not stated),0.2%
21,Cc1cccc(C)c1N1CCN(S(=O)(=O)N2CCOCC2)CC1,16.7%
22,O=[N+]([O-])c1cc(S(=O)(=O)NCCc2ccccn2)ccc1Cl,1.07%
23,CCCCCC(=O)NC(=S)NNC(=O)c1ccc([N+](=O)[O-])cc1,96.3% (active)

row,Structure (SMILES),activation
1,CC(=O)NC12CC3CC(C1)CC(C(=O)N1CCN(S(=O)(=O)c4cccs4)CC1)(C3)C2,-0.5%
2,Cc1nn(CC(=O)NC2CCCCC2)c(=O)c2cccn12,-0.23%
3,O=C(CCc1ccccc1)NNC(=O)COc1ccc(Cl)cc1,-0.46%
4,Cn1cccc1C(=O)NNC(=O)COc1ccc(Br)cc1,0.35%
5,CC1CCN(c2ccc3c(c2)S(=O)(=O)c2cc(C(=O)O)ccc2C3=O)CC1,3.35%
6,CCN(CC)c1ccc2oc(=O)c(C)nc2c1,111% (active)
7,Cc1cc(S(=O)(=O)c2cc3ccc(O)c(C)c3oc2=O)ccc1F,91.1% (active)
8,C[C@H]1CN([C@@H](C)CO)C(=O)Cc2cc(NC(=O)Cc3ccccc3)ccc2O[C@H]1CN(C)S(=O)(=O)c1cccs1,0.76%
9,COc1ccc(-n2c(-c3ccc(Cl)cc3)n[nH]c2=S)c(OC)c1,-2.26%
10,CC(=O)NC(=S)NNC(=O)c1ccc(Br)cc1,-4.92%
11,CNc1nc2c(C)cccn2c(=O)c1C=Nc1ccc(OC)cc1,-0.9%
12,O=C(CN(c1cc(C(F)(F)F)ccc1Cl)S(=O)(=O)c1ccccc1)NCc1cccnc1,1.6%
13,CC(OC(=O)c1ccc(NC(=O)CC#N)cc1)C(=O)Nc1ccc(S(=O)(=O)N2CCCC2)cc1 (configuration not stated),-0.83%
14,CCCc1nc2c(c(=O)c3ccccc3n2C)c(=O)n1C1CCCCCC1,137% (active)
15,CC(C)n1c(-c2ccncc2)n[nH]c1=S,-1.12%
16,COc1ccccc1CNC(=O)C1CCCN(S(=O)(=O)c2cccc3cccnc23)C1 (configuration not stated),-0.51%
17,CCOC(=O)c1nnn2c3ccccc3c(=O)n(C)c12,0.18%
18,Brc1ccc(C2=CC(c3ccco3)n3ncnc3N2)cc1 (configuration not stated),274% (active)
19,CCN(CC)c1ccc(NC(=O)C2CCC(CNc3c(N4CCCC4)c(=O)c3=O)CC2)c(C)c1 (configuration not stated),-1.59%
20,Cc1cc(NS(=O)(=O)c2ccc(NC(=O)c3cccnc3)cc2)nc(C)n1,-0.63%
21,C=CCOc1cccc(C2C(C(=O)c3ccc(C)o3)=C(O)C(=O)N2CCN2CCOCC2)c1 (configuration not stated),0.15%
22,CC(NC(=O)Nc1ccccc1)c1ccccc1 (configuration not stated),-0.98%
23,COc1ccc2c(c1)OC(O)(C(F)(F)C(F)F)CC2=O (configuration not stated),66.2% (active)

row,Structure (SMILES),activation
1,Cn1c(SCC(=O)N2CCCc3ccccc32)nc2ccccc2c1=O,3.16%
2,COc1cc(OC)cc(C(=O)N[C@H](C(=O)OCC(=O)NC(C)c2ccccc2)C(C)C)c1 (some centres not stated),102% (active)
3,Cc1ccc2oc(=O)ccc2c1,-1.36%
4,Nc1cc(=O)n(Cc2ccccc2)c(=O)n1Cc1ccccc1,-0.25%
5,O=C(N/N=C/c1cc(Br)c(O)c([N+](=O)[O-])c1)C(O)(c1ccccc1)c1ccccc1,-0.94%
6,COc1cccc(C=CC(=O)C=CC=Cc2ccccc2)c1,3.04%
7,COC(=O)c1cc(NC(=O)c2nn(C)c(=O)c3ccccc23)cc(C(=O)OC)c1,-0.23%
8,O=C(NC(=O)N1CCOCC1)c1ccccc1,5.54%
9,C=C(C)Cn1c(C)cc(C)c(S(=O)(=O)c2ccccc2C)c1=O,-0.15%
10,C/C(=N\NC(=O)c1cc2c(s1)CCC(C)C2)c1cccnc1 (configuration not stated),-0.26%
11,O=C(O)c1cc([N+](=O)[O-])c(Nc2cccc3ccccc23)c([N+](=O)[O-])c1,-0.94%
12,COc1ccc(C(=O)NC(=S)NC2CCCCC2)cc1,1.07%
13,O=C(NCCc1ccccc1Cl)C1CCC(=O)N(CCCc2ccccc2)C1 (configuration not stated),-1.43%
14,COc1ccc(N(CC(=O)N2CCCCCC2)S(=O)(=O)c2ccccc2)cc1,0.06%
15,COc1cc(OC)cc(C(=O)NC(C(=O)N2CCC2)C(C)C)c1 (configuration not stated),2.01%
16,CCn1nnnc1SCC(=O)c1ccc(C)cc1C,1.45%
17,CCC(=O)Nc1cc(C(F)(F)F)ccc1N1CCCC1,-0.05%
18,CCOC(=O)Cc1cc(=O)[nH]c(=O)[nH]1,-0.34%
19,COc1ccc(C(=O)NC(=S)NNC(=O)c2c(-c3ccccc3)noc2C)cc1,99.3% (active)
20,O=c1c2cc(Br)ccc2nc(-c2cccc(Cl)c2)n1O,66.9% (active)
21,COc1cccc(CNS(=O)(=O)c2ccc3c(c2)N(C(C)=O)CCS3)c1,1.61%
22,COc1ccc(SCCN2CCN(CC(C)C)CCC2=O)cc1,-0.91%
23,CC(=O)NC(CC(=O)Nc1nccs1)c1ccccc1 (configuration not stated),2.22%

row,Structure (SMILES),activation
1,Cc1c(NC(=O)c2coc(=O)c(Br)c2)c(=O)n(-c2ccccc2)n1C,-1.21%
2,O=C(N/N=C/c1sc(N2CCCCC2)nc1-c1cccs1)c1cccnc1,62.8% (active)
3,O=C(CCCN=C1NS(=O)(=O)c2ccccc21)OCC(=O)c1ccc(F)c(F)c1,62% (active)
4,CCC1SC(CC)C(=O)N(CC(=O)NC2CCCCC2)C1=O (configuration not stated),-0.56%
5,O=S(=O)(c1cccc(C(F)(F)F)c1)N1CCN(c2cnccn2)CC1,-0.32%
6,Cc1ccc(O)c(NC(=S)NC(=O)COc2ccc(Br)cc2)c1,195% (active)
7,CCOC(=O)CSC1=N/C(=C/c2ccc(-n3cncn3)cc2)C(=O)N1C(C)=O,1.8%
8,CN(CC(=O)Nc1ccccc1F)CC(=O)Nc1ccccc1Br,-3.49%
9,CN(Cc1cc2cc(F)ccc2[nH]1)Cc1nc(-c2cnccn2)no1,-0.56%
10,Cn1c(=O)c2c(nc(N3CCOCC3)n2CCNC2=NCCC2)n(C)c1=O,-1.41%
11,O=C(c1cccs1)N1CCCC(c2nc(-c3ccc(F)cc3)no2)C1 (configuration not stated),-3.55%
12,Cc1cc(C)c(S(=O)(=O)NCC(c2ccc3c(c2)OCO3)N2CCOCC2)c(C)c1 (configuration not stated),-1.15%
13,COc1ccc(N(CC(=O)Nc2ccc(F)c(F)c2)S(=O)(=O)c2c(C)[nH]c(=O)[nH]c2=O)cc1,-1.2%
14,CC(OC(=O)CCCOc1ccccc1)C(=O)Nc1ccc(Cl)cn1 (configuration not stated),-1.67%
15,CC1=C/C(=N\S(=O)(=O)c2ccccc2)C(C(C)C)=CC1=O,81.3% (active)
16,CCN(C(=O)Cc1nc(N)n[nH]1)C1(C(=O)Nc2ccccc2)CCCCC1,1.43%
17,N#C/C=C(/c1ccc(F)cc1)N1CCOCC1,-1.81%
18,C[C@@H]1NS(=O)(=O)c2cc(Cl)ccc2O[C@@H]1c1ccccc1,-1.15%
19,COc1ccc2c(c1)C(=O)CC(c1ccccc1)O2 (configuration not stated),-2.49%
20,Cc1ccc(S(=O)(=O)/N=C2\C=C(NS(=O)(=O)c3ccc(C)cc3)C(=O)c3ccccc32)cc1,-2.69%
21,CN(C)c1ccc(/C=C2\NC(=S)N(Cc3ccccc3)C2=O)cc1,191% (active)
22,O=C(COc1ccc(S(=O)(=O)N2CCCC2)cc1[N+](=O)[O-])N1CCCCC1,-0.47%
23,CC(c1cccnc1)N(CCN(C)C)C(=O)Nc1ccc(Cl)c(Cl)c1 (configuration not stated),0.52%
